Compound activity as filed in PubChem.
An excerpt weighted towards active compounds, which were near 3.3% of everything screened.
Sm TGR block: qHTS Assay for the Inhibitors of Schistosoma Mansoni Peroxiredoxins; Schistosoma mansoni thioredoxin glutathione reductase (TGR), Q962Y6; purified TGR, DTNB reduction, TNB absorbance 405 nm; Potency, µM (highest dose often 114 µM), for the others: at the top dose activity change, negative = inhibition, usual class: inhibitors; hit rate 3% among 360,000; AID 485364, 2010; note: nearly all actives have a fitted effect of over 60% in size
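First, TGR (20 nM dispensed) and NADPH were mixed with compound. Second, a 15 min room-temperature incubation followed. Third, further NADPH and then DTNB were added to start the reaction. Finally, TNB absorbance was monitored kinetically.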
AmpC detergent: qHTS Inhibitors of AmpC Beta-Lactamase (assay with detergent) | P00811 | Potency, µM (top dose mostly 114 µM), without a hit: at the top dose activity change, negative = inhibition, hits mostly inhibitors | AmpC hydrolysis of nitrocefin, absorbance 480 nm, 0.01% Triton | hit rate 0.041% among 370,000;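 note: 0% = no-compound wells and -100% = no-enzyme wells; nearly all actives have a fitted effect of over 25% in size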
Target sequence (P00811 whole entry, looked up): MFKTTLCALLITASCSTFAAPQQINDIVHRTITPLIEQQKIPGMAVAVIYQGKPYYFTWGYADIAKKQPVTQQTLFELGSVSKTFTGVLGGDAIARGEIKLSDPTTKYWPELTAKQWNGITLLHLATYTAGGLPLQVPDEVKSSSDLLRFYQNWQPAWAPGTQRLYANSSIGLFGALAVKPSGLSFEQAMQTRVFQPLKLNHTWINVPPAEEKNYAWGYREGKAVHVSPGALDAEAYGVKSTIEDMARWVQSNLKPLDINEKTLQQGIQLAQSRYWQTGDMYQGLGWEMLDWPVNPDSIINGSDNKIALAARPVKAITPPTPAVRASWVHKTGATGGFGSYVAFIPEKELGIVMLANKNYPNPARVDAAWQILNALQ
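20 mM phosphate pH 7.0 + 0.01% (detergent screen) or 0.0001% Triton X-100; 5.3 nM AmpC reagent; cpd preinc 15 min RT; nitrocefin (800 uM stock) to start; A480 q20 s × 4 min; Activity was normalised to no-enzyme and no-compound control wells.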
AmpC inh no detg: qHTS Inhibitors of AmpC Beta-Lactamase (assay without detergent) | hit rate 0.52% among 330,000 | Potency, µM (series often up to 57.1 µM), for inactives: at the top dose activity change, negative = inhibition, actives largely listed as inhibitors | P00811 | AmpC nitrocefin hydrolysis, absorbance 480 nm, 0.0001% Triton;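 note: plate controls were no compound for no effect and no enzyme for full effect; nearly all actives have a fitted effect of over 20% in size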
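AmpC (5.3 nM in the dispensed reagent) in 20 mM phosphate pH 7.0 with 0.01% (detergent screen) or 0.0001% Triton X-100 was preincubated with compounds for 15 min at room temperature. Nitrocefin was then added from an 800 uM solution, and hydrolysis was followed at 480 nm.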
An asterisk follows results filed as active; ? = inconclusive; . = not tested or not shown; [ ] = remark or other dose. Calls come from the whole dose curve; as a rule, active = well fitted curve in the direction sought with a large enough effect; inconclusive = small, poorly fitted or top-dose-only effect, or another doubt; inactive = no such curve, though single readings can be large; an effect the other way counts as inactive or inconclusive. Unless noted, % is set by controls: 0 for no effect and ±100 for the full control effect; potency is the fitted concentration of half-maximal effect.

SMILES	Sm TGR block	AmpC detergent	AmpC inh no detg
Cc1ccc(OCCn2cccc2/C=C2/C(=O)NC(=O)N(Cc3ccco3)C2=O)cc1	14µM*	-3%	?
Cc1cc(O)c(C=O)c2c1C(=O)Oc1c(CO)c(O)c3c(c1O2)C(O)OC3=O (configuration not stated)	14µM*	50µM*	-41%
Cc1c(C(=O)N(Cc2ccco2)Cc2ccccc2Cl)oc2ccc(F)cc12	-34%	0%	.
NC(=O)CSc1nnc(-c2ccccn2)n1Cc1ccco1	-11%	-3%	-19%
Cc1c(N=Cc2ccc(-c3ccc(Cl)cc3)o2)c(=O)n(-c2ccccc2)n1C	3%	-14%	-22%
COc1cc(Cl)c(C)cc1Nc1nc2ccccc2c2nnc(C)n12	5%	19%	.
Cc1ccc(S(=O)(=O)Nc2ccc(O)c3ccccc23)c(C)c1	8.9µM*	-5%	?
CCOc1cc(/C=C2\C(=O)N(Cc3ccc(C)cc3)C(C)=C2C(=O)OC)ccc1O	22µM*	?	-30%
Cc1ccc2c(c1)C(c1ccc(F)cc1)N(C(=O)COc1ccc(Cl)cc1Cl)CC(=O)N2 (configuration not stated)	13%	8%	.
Cc1cccc(Cc2c(C)nc3nc(SCc4ccccc4C)nn3c2C)c1	-6%	-7%	.
O=C1Nc2ccccc2Nc2ccc([N+](=O)[O-])cc21	-16%	2%	-21%
Cc1ccc(C(C)C)c(OCC(=O)NCC2(N(C)C)CCCCC2)c1	0%	21%	.
Cc1cccc(NC(=S)NC(=O)c2ccco2)c1C	?	9%	-18%
Cc1ccc2c(c1)c(=O)c(S(=O)(=O)c1ccc(C)c(C)c1)cn2CC(=O)Nc1ccccc1	1%	3%	.
CCOC(=O)c1ccc(NC(=O)NCCOCCn2c(=O)oc3ccccc32)cc1	6%	16%	.
CC[C@@]1(c2ccccc2C)C(=O)N(C(=O)OC)N1C(=O)OC	6.3µM*	-13%	0%
CC1CCc2nc3ccc(S(=O)(=O)N4CCC(C(=O)NC5CCCC5)CC4)cc3c(C(=O)O)c2C1 (configuration not stated)	4%	?	-8%
c1nc(N2CCCCCC2)c2[nH]cnc2n1	-2%	?	.
CN(C)c1ccc(CNC(=O)c2cc3cc(S(=O)(=O)N4CCCCC4)ccc3n2C)cc1	5%	4%	.
O=C(CN1C(=O)C(c2ccc(F)cc2)=NC12CCCCCC2)Nc1ccc(F)c(Cl)c1	2%	-1%	.
Cc1onc(-c2ccccc2Cl)c1C(=O)N[C@@H]1C(=O)N2[C@@H]1SC(C)(C)[C@@H]2C(=O)O	-3%	0.35µM*	0.79µM*
COC(=O)c1c(C)oc2c1cc(NS(=O)(=O)c1cccs1)c1ccccc12	?	-7%	11µM*
CSc1oc(-c2ccco2)nc1S(=O)(=O)c1ccc(F)cc1	45µM*	-5%	-34%
CCC(=O)N1CCc2cc(S(=O)(=O)CCC(=O)Nc3ccc(OC(F)(F)F)cc3)ccc21	-13%	-3%	.
CC1CCCCN1C(=O)CSc1nnc(-c2ccco2)n1CC1CCCO1 (configuration not stated)	?	-13%	-14%
SMILES	Sm TGR block	AmpC detergent	AmpC inh no detg
COc1ccccc1C1CC(c2ccc(NS(C)(=O)=O)cc2)=NN1S(=O)(=O)c1ccccc1 (configuration not stated)	-6%	1%	-5%
COc1ccccc1NC(=O)Cn1c(=O)n(-c2ccc(C)cc2)c(=O)c2c1cnn2C	9%	6%	.
COc1ccc(F)cc1S(=O)(=O)NCC(c1ccco1)S(=O)(=O)c1cccs1 (configuration not stated)	0.1µM*	-1%	.
Cn1c(=O)c2c(-c3ccccc3)n3c(c2n(C)c1=O)C(c1cccc([N+](=O)[O-])c1)Nc1ccccc1-3 (configuration not stated)	-29%	29%	.
CC1=CN2C(=N)/C(=C/c3ccc(Sc4ccc(Cl)cc4)o3)C(=O)N=C2S1	3%	-12%	-29%
CCc1c(C)sc2c1CCN(Cc1ccccc1F)C2c1ccccc1 (configuration not stated)	-2%	-4%	.
CC(C)NS(=O)(=O)c1ccc(CCC(=O)NCc2ccccn2)cc1	100µM*	-11%	-5%
COc1ccccc1N(CC(=O)Nc1ccc2c(c1)OCO2)S(=O)(=O)c1ccc(C)cc1	-5%	-5%	.
O=C(O)C(Cc1ccccc1)N1C(=O)/C(=C/C=C/c2ccco2)SC1=S (configuration not stated)	6.3µM*	?	-43%
CC1=C(c2ccc(C(C)C)cc2)S(=O)(=O)NC1=NCCCN1CCN(c2ccccc2F)CC1	2%	1%	.
COc1cccc(-c2cn3c(n2)sc2cc(C(=O)NCc4ccccc4F)ccc23)c1	7%	16%	.
O=C(CN1CCN(Cc2ccc(F)cc2)C1=O)NCc1ccccc1	5%	12%	.
O=[N+]([O-])c1cc(Cl)ccc1N1CCCC1	0%	0%	-9%
Clc1ccc(C2CC(c3ccco3)n3ncnc3N2)cc1Cl (configuration not stated)	11µM*	5%	63%
CC(CC1C(C#N)=C(N)OC2=C1C(=O)CCC2)c1ccccc1 (configuration not stated)	1.3µM*	2%	-30%
COc1ccc(OC)c([N+](=O)[O-])c1C(N)=O	79µM*	-3%	-10%
Cc1ccccc1OCC(=O)Nc1ccc2nc(SCC(N)=O)sc2c1	-2%	0%	.
Oc1ccc(Cl)cc1CNCc1ccc(F)c(F)c1	-16%	-6%	-23%
Cc1ccc(NC(=O)CSc2nc3ccccc3nc2Cc2ccccc2)c(C)c1	1%	17%	.
CCOc1ccc(-c2cc(NC(=O)Nc3ccccc3Cl)c(C(=O)OC)s2)cc1	18%	19%	.
CCOc1ccc(N2CC(c3nc4ccccc4n3Cc3cccc(Cl)c3)CC2=O)cc1 (configuration not stated)	2%	-7%	.
CCN(CC)S(=O)(=O)c1cccc(NC(=O)CCNC(=O)c2ccc([N+](=O)[O-])cc2)c1	10%	2%	-4%
COc1ccc(N2CCN(C(=O)c3ccc(C)c(NC(=O)c4ccco4)c3)CC2)cc1	1.8µM*	4%	64%
O=C(C1=C[C@@H](c2ccc(Br)cc2)C[C@@H](OCCCCO)O1)N1CCN(Cc2ccccc2)CC1	20µM*	-6%	191%
CCn1c(=O)c2sccc2n2c(CCCC(=O)N3CCN(c4ccc(F)cc4)CC3)nnc12	-3%	17%	.
CCC1CCCCN1CCCNC(=O)c1[nH]c2ccccc2c1Sc1ccc(Cl)cc1 (configuration not stated)	?	1%	.
CCOC(=O)N1CCN(C2CC(=O)N(c3ccc(Cl)c(Cl)c3)C2=O)CC1 (configuration not stated)	20µM*	-12%	41%
CC(C)Cn1nc(C(=O)NCc2ccccc2CN2CCCC2)c2ccccc2c1=O	28µM*	6%	20%
